Assay results: ChEMBL document CHEMBL3988442, “University of Dundee, Small-Polar-MMV Screening Library” (2021)
Screen size: about 48,000 compounds; about 13,000 (27%) showed an effect of 50% or more. This is one part of the list.

tested on: Wolbachia pipientis; test: Anti-Wolbachia Cell-Based Screen; format: functional; parameters: scale not given: in the data most compounds retested in dose-response had high values; conditions: 5 µM

Compound | Percent Effect
CCCN(C)C(=O)c1cc(Br)cc(S(=O)(=O)N2CCOCC2)c1F | 6.063%
Cc1ncc(CNCC(C)O)c2cc(C(=O)c3ccc(Br)cc3)oc12.Cl (configuration not stated) | 102.9%
Cc1cc(CN(C)CCC(O)c2ccccc2)no1 (configuration not stated) | 107.6%
O=C(Cc1ccco1)N1C[C@H]2CCC[C@@]2(COc2cccnc2)C1 | -23.92%
CCn1ncc2c1C(COCC1CC1)CN(S(=O)(=O)N(C)C)C2.O=C(O)C(F)(F)F (configuration not stated) | 4.655%
Cc1cc(C)n(CC2CCCCN2CCCS(N)(=O)=O)n1 (configuration not stated) | 6.399%
CC(C)N1CCC(c2ccnc3c(C(=O)N4CCOCC4)ncn23)CC1 | -16.45%
Cc1cc(C)c(C(=O)Nc2cccc(CN3CCC(CO)CC3)c2)o1 | 132.4%
Cc1nn(C)cc1-c1cc(C(F)(F)F)c2c(C)nn(CC(=O)O)c2n1 | 1.02%
CC(=O)N1CCN(CC(=O)NCCCN(C)c2ccccc2)CC1 | -6.128%
COc1ccc(C(=O)N2C[C@@H](C(=O)O)[C@H](c3ccccc3C)C2)c(O)c1 | -2.704%
COCC(=O)Nc1ccc(-c2noc([C@@H]3CCCN3)n2)cn1 | 10.12%
COc1cc2nc(C)sc2cc1NC(=O)CN(C)C(C)C | -15.43%
Cc1ncccc1Oc1nccnc1C1CCCN(C(C)C)C1 (configuration not stated) | 134.2%
COCCN(C)c1ccc(NCc2ccsc2)nc1 | -10.25%
O=C(c1ccccn1)N1CCc2c(nc(-c3ccncc3)[nH]c2=O)C1 | -0.04653%
CC(=O)N1CCN(CCNS(=O)(=O)c2c(F)cccc2F)CC1 | 115.2%
c1coc(-c2nc3c(c(NCc4n[nH]c5c4CCC5)n2)CCNCC3)c1 | -11.22%
COC(C)c1noc(CN(C)c2ncc(Br)cn2)n1 (configuration not stated) | 13.56%
Cc1cc(C)n(C(=O)c2cn(C)nc2S(=O)(=O)N2CCSCC2)n1 | -0.316%
N#Cc1cc(N2CCC(S(N)(=O)=O)CC2)c2ccccc2n1 | -5.494%

Compound | Percent Effect
Cc1ccc(C(=O)N2CC(C(N)=O)O[C@H](C)C2)c(C)c1 (some centres not stated) | -8.345%
CC(CC(=O)NS(=O)(=O)c1ccc2c(c1)OCCO2)c1ccc(F)cc1 (configuration not stated) | -2.674%
CN1CCCN(C(=O)c2cnc(C(C)(C)C)nc2O)CC1 | -12.59%
COCCOc1ccc(NC(=O)C2CC(=O)N(CC3CC3)C2)cn1 (configuration not stated) | 88.01%
CCN(Cc1ccc2c(c1)OCCO2)C(=O)NCc1nc(C)cs1 | -0.008456%
Cn1nc2c(cc1=O)CN(Cc1nc(C(C)(C)C)no1)CC2 | 5.069%
CC(C)C(=O)NCc1cc(Br)ccc1F | -9.372%
CCN1CCN(C(=O)NC(C)c2noc(-c3ccccc3)n2)CC1 (configuration not stated) | 0.3597%
CC(=O)N1CCC(c2nn(C)c(=O)n2-c2ccccc2)CC1 | -1.019%
CC1CN(C(=O)Nc2cc(C(F)(F)F)c[nH]c2=O)CC(C)(C)O1 (configuration not stated) | 113.6%
CS(=O)(=O)N1CCC(Oc2ccc(C(=O)NCCC(N)=O)cc2Cl)CC1 | -24.14%
COCCCN1CC2(CCN(Cc3cc(C(C)C)no3)CC2)CC1=O | -15.73%
Cc1ccc(OCCCNC(=O)NC(C)c2nncn2C)cc1 (configuration not stated) | 6.672%
Cc1nnc2n1CCN(Cc1csc(COc3ccccc3)n1)C2 | 109.3%
Cn1cccc1C(=O)COc1ccc(S(N)(=O)=O)cc1 | 87.78%
O=C(CCC1CCN(Cc2ncc[nH]2)CC1)Nc1ccccc1Cl | 0.1939%
Cc1nc(CN2CCOC3(CCCN(c4nccs4)C3)C2)cs1 (configuration not stated) | -8.721%
CNC(=O)C1CCN(C(=O)c2cccn2Cc2cccs2)CC1 | 0.5999%
O=C(O)C(F)(F)F.O=S(=O)(NC[C@]12COC[C@H]1CN(CCc1ccccc1)C2)C1CC1 | -3.746%
CC(C)[C@H]1CN(CC2CCC2)C[C@@H]1NC(=O)c1ccc(=O)[nH]c1 | 7.651%
COc1ccccc1NC(=O)NC(C)c1nc[nH]n1 (configuration not stated) | -1.106%

Compound | Percent Effect
Cc1cc(C)n(CC(=O)N2CCCCC2CCN2CCCC2=O)c(=O)n1 (configuration not stated) | 117.3%
O=C(NC1CCN(CC2CC2)C1)c1ccc(C(=O)c2cc[nH]c2)cc1 (configuration not stated) | 2.424%
CC(C)C(O)C(=O)N1CCC2(CC1)c1nc[nH]c1CCN2S(C)(=O)=O (configuration not stated) | -6.881%
Cc1nccn1C1CCCN(C(=O)CCCNc2ncccn2)C1 (configuration not stated) | 106.9%
Cc1ccc(NC2CCN(C(=O)c3ccc(C#N)cc3)CC2)nn1 | 103.2%
Cc1nc(NC2CCS(=O)(=O)CC2)cc(C2CCCNC2)n1 (configuration not stated) | 5.772%
COCCC(=O)N1CCC2(CN(Cc3cccc(Cl)c3)C2)C1 | 20.7%
CC(=O)N(Cc1noc(C)n1)C1CCN(Cc2ccncc2Cl)C1 (configuration not stated) | 6.525%
Cc1cccnc1CNc1ccc(C(=O)N2CCc3ccccc32)cn1 | 0%
COCCn1cnnc1Cn1ccnc1-c1ccccc1C | -14.43%
COCCn1ccnc1-c1[nH]cnc1C | 8.201%
c1ccc(Cc2noc(CN3CCCC3Cn3cccn3)n2)cc1 (configuration not stated) | 101.6%
Cc1nccn1CCCC(=O)N1CCC(Nc2cccnn2)CC1 | 11.87%
COc1ccc(CC(=O)N2CCC(Nc3ccc(C)nn3)CC2)cc1 | 95.7%
CCCn1ccnc1CN1C[C@@H](CN2CCCN(C)CC2)[C@@H](CO)C1 | 7.413%
O=C(CCn1cncn1)N1CCCC(CO)(CCCc2ccccc2)C1 (configuration not stated) | 16.2%
Cc1nn(C)c(C)c1C1CCCN1Cc1nnc(C2CC2)n1C (configuration not stated) | -7.496%
O=C(Cc1cnc(-c2c(Cl)cccc2Cl)s1)N1CCOCC1 | 134.1%
CCOCC1CN(CCc2ccccc2)Cc2c1cnn2C (configuration not stated) | 9.007%
CCOCCCNC(=O)CCCC(=O)n1nc(C)c2ccccc21 | 114.3%
